From PubChem BioAssay AID1159580 (chemical genetic matrix, 2015)
Where “and” joins values, the source holds several entries; their conditions need not be identical. Equal entries are not always repeated. Hit rate of the full screen: of about 5,500 compounds, about 2,000 (36%) were called active. Another 18% or so got no clear call; they are omitted. No stated cut-off is given here; in the data, active means normalized growth mostly below about 0.91 (no sharp cut-off); inconclusive means no clear call, values can overlap the other calls; inactive means mostly above about 0.92. Some of the results follow.

Experiment: chemical genetic growth profiling, strain panel (AID 1159580);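 further: tested at 20 µM; growth read once vehicle control cultures reached saturation at 30 °C; 1 = growth at the plate median or of vehicle wells; lower values mean less growth of the strain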
Details: S. cerevisiae deletion strains, growth OD

Measured: normalized growth

COC(=O)[C@H]1[C@H]2C[C@@H]3c4[nH]c5cc(OC)ccc5c4CCN3C[C@H]2C[C@@H](OC(=O)c2cc(OC)c(OC)c(OC)c2)[C@@H]1OC
inactive: locus YAL013W, strain DEP1, active compounds read low 0.994 | locus YAL021C, strain ccr4, active compounds read low 0.965 | locus YAL026C, strain drs2, active compounds read low 0.974 | locus YAL030W, strain snc1, active compounds read low 0.981 | locus YBL061C, strain skt5, active compounds read low 1 | locus YBR009C, strain hhf1, active compounds read low 1.01 | locus YBR021W, strain FUR4, active compounds read low 0.981 | locus YBR023C, strain chs3, active compounds read low 0.979 | locus YBR171W, strain sec66, active compounds read low 1 | locus YBR229C, strain ROT2, active compounds read low 0.991 | locus YBR231C, strain swc5, active compounds read low 0.987 | locus YBR279W, strain paf1, active compounds read low 0.965 | locus YCL011C, strain gbp2, active compounds read low 0.97 | locus YCL016C, strain dcc1, active compounds read low 0.94 | locus YCL029C, strain bik1, active compounds read low 1.03 | locus YCL069W, strain vba3, active compounds read low 1.01 | locus YCR088W, strain abp1, active compounds read low 0.999 | locus YDL005C, strain med2, active compounds read low 0.98 | locus YDL035C, strain GPR1, active compounds read low 0.979 | locus YDL040C, strain nat1, active compounds read low 0.992 | locus YDL074C, strain BRE1, active compounds read low 0.952 | locus YDL101C, strain DUN1, active compounds read low 1.01 | locus YDL134C, strain PPH21, active compounds read low 1 | locus YDL185W, strain tfp1, active compounds read low 1.02 | locus YDL192W, strain arf1, active compounds read low 1.03 | locus YDR001C, strain nth1, active compounds read low 0.984 | locus YDR069C, strain doa4, active compounds read low 0.963 | locus YDR101C, strain arx1, active compounds read low 1 | locus YDR137W, strain rgp1, active compounds read low 1.04 | locus YDR150W, strain NUM1, active compounds read low 1 | locus YDR159W, strain sac3, active compounds read low 0.968 | locus YDR162C, strain NBP2, active compounds read low 0.991 | locus YDR195W, strain ref2 0.972 | locus YDR297W, strain sur2, active compounds read low 0.984 | locus YDR318W, strain mcm21, active compounds read low 1.01 | locus YDR334W, strain swr1, active compounds read low 0.972 | locus YDR335W, strain msn5, active compounds read low 0.993 | locus YDR388W, active compounds read low 1.01 | locus YDR392W, strain spt3, active compounds read low 0.784 | locus YDR502C, strain sam2, active compounds read low 0.996 | locus YEL003W, strain gim4, active compounds read low 0.977 | locus YEL037C, strain rad23, active compounds read low 1 | locus YEL061C, strain CIN8 (second series), active compounds read low 0.987 | locus YEL061C, strain CIN8, active compounds read low 0.999 | locus YER015W, strain faa2, active compounds read low 0.97 | locus YER016W, strain bim1, active compounds read low 1 | locus YER110C, active compounds read low 1.02 | locus YER111C, strain swi4, active compounds read low 0.996 | locus YER155C, strain BEM2 (second series), active compounds read low 0.931 | locus YER155C, strain BEM2, active compounds read low 1.02 | locus YER167W, strain BCK2, active compounds read low 0.987 | locus YFR010W, strain ubp6, active compounds read low 1.01 | locus YGL078C, strain dbp3, active compounds read low 1 | locus YGL086W, strain mad1, active compounds read low 0.998 | locus YGL167C, strain pmr1, active compounds read low 0.991 | locus YGL173C, strain kem1, active compounds read low 0.983 | locus YGL227W, strain vid30, active compounds read low 0.979 | locus YGL240W, strain doc1, active compounds read low 0.957 | locus YGL248W, strain PDE1, active compounds read low 1 | locus YGL253W, strain hxk2, active compounds read low 1.01 | locus YGR078C, strain PAC10, active compounds read low 0.975 | locus YGR135W, strain pre9, active compounds read low 1.03 | locus YGR229C, strain SMI1, active compounds read low 0.964 | locus YGR252W, strain gcn5, active compounds read low 0.929 | locus YHR013C, strain ard1, active compounds read low 0.92 | locus YHR027C, strain rpn1, active compounds read low 0.953 | locus YHR030C, strain SLT2, active compounds read low 1 and 0.982 | locus YHR079C, strain IRE1 (second series), active compounds read low 1.01 | locus YHR079C, strain IRE1, active compounds read low 0.978 | locus YHR094C, strain hxt1, active compounds read low 1.02 | locus YHR129C, strain ARP1, active compounds read low 1.01 | locus YHR142W, strain chs7, active compounds read low 0.986 | locus YHR200W, strain rpn10, active compounds read low 0.998 | locus YIL066C, strain RNR3, active compounds read low 0.986 | locus YIL073C, strain SPO22, active compounds read low 1.06 | locus YIL125W, strain kgd1, active compounds read low 1 | locus YIR030C, strain dcg1, active compounds read low 1.01 | locus YJL092W, strain hpr5, active compounds read low 0.976 | locus YJL095W, strain BCK1 (second series), active compounds read low 0.965 | locus YJL095W, strain BCK1, active compounds read low 0.996 and 0.977 | locus YJL115W, strain asf1, active compounds read low 0.966 | locus YJL129C, strain trk1, active compounds read low 0.971 | locus YJL134W, strain LCB3, active compounds read low 0.999 | locus YJL154C, strain vps35, active compounds read low 0.986 | locus YJL164C, strain tpk1, active compounds read low 0.988 | locus YJL166W, strain qcr8, active compounds read low 0.981 | locus YJL168C, strain set2, active compounds read low 1.01 | locus YJL187C, strain SWE1 (second series), active compounds read low 0.999 | locus YJR043C, strain POL32, active compounds read low 0.967 | locus YJR066W, strain TOR1, active compounds read low 0.949 | locus YJR075W, strain HOC1, active compounds read low 0.983
